This passage reports z-score results from PubChem BioAssay.

Experiment [1] in a line: A549 cell viability effects, profiling panel, calcein-AM fluorescence, 48 h, basal (AID 1162). Conditions: higher = more signal.
Experiment [2] can be described thus: adipocyte viability effects, profiling panel, cell-based, 3T3-L1 adipocytes, calcein-AM fluorescence, 48 h, basal (AID 1163). Conditions: 3T3-L1 adipocytes viability, higher = more signal.
Experiment [3] is described as follows: HepG2 cell viability effects, profiling panel, calcein-AM fluorescence, 48 h, basal (AID 1164). Conditions: higher = more signal.
Experiment [4] can be described thus: MM1S cell viability effects, profiling panel, calcein-AM fluorescence, 48 h, basal (AID 1165).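 Note: viability of MM1S multiple myeloma cells under basal unstimulated conditions.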 As to conditions: higher = more signal.
Experiment [5] in a line: basal RPMI8226 viability, no added stimulus, profiling panel, cell-based, calcein-AM fluorescence, 48 h, PK04 Diversity Set (AID 1166).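 Note: cells grown under basal conditions without added stimulus.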 As to conditions: RPMI8226 myeloma viability, higher = more signal.
Experiment [6] is described as follows: basal HepG2 mitochondrial membrane potential changes, profiling panel, cell-based, JC-1 fluorescence, 24 h, 100 nL compound (AID 1167). Conditions: higher = more signal.
Experiment [7] is described as follows: basal 3T3-L1 adipocyte mitochondrial potential changes, profiling panel, cell-based, JC-1 fluorescence, 3T3-L1 adipocytes, 24 h, 100 nL compound (AID 1168). Conditions: JC-1 mitochondrial fluorescence, higher = more signal, called active from +8 up or from −8 down.
The nature of experiment [8]: basal RPMI8226 mitochondrial membrane potential changes, profiling panel, cell-based, JC-1 fluorescence, 24 h, 100 nL compound (AID 1169). Conditions: RPMI8226 myeloma, JC-1 mitochondrial potential fluorescence, higher = more signal.
A short description of experiment [9]: basal MM1S mitochondrial membrane potential changes, profiling panel, cell-based, JC-1 fluorescence, 24 h, 100 nL compound (AID 1170). As to conditions: higher = more signal.
Experiment [10] in a line: A549 lung cancer cell viability effects, profiling panel, resazurin fluorescence, 24 h, PK04 Diversity Set (AID 1171). Conditions: higher = more signal, called active from +8 up or from −8 down.

The source made the active and inactive calls.
Note: test concentration not given here.

On to `C[C@@H]1CCC2C(=O)N(Cc3ccccc3)C[C@@H](O)CN2[C@H]1c1ccc(Br)cc1` (stereo not given in full), for which the z-score in experiment [1] was 0.247; in experiment [2] it was 0.13; in [3], 0.229; in experiment [4] it was 0.314; in [5] it was 0.447; in experiment [6] it was 0.687. Also, the z-score in [7] was 0.303 (inactive); in experiment [8], -0.878; in [9], 1.35; in experiment [10] it was 0.269 (inactive).
As for `[N-]=[N+]=NCc1ccccc1[C@@H]1OC(c2ccc(OCCCO)cc2)=N[C@]1(Cc1ccccc1)C(=O)N1CCOCC1`, the z-score in experiment [1] was 0.307; in [2] it was 0.146; in experiment [3], 1.45; in [4], -1.2; in [5] it was -0.275; in experiment [6], 0.787. The z-score in experiment [7] is 1.05 (inactive); in experiment [8] it was -1.39; in experiment [9], -1.13; in [10] it was -1.14 (inactive).
In the case of `CC(CCN1CCc2nc(-c3ccccc3)c(-c3ccccc3)cc2C1)=NOC[C@@H](C)[C@H](OCc1ccccc1)C(C)C`, the z-score in [1] was 0.474; in experiment [2] it was 0.503; in experiment [3], 0.488; in experiment [4], -0.637; in experiment [5], -1.89; in experiment [6], 1.76. For the same compound, the z-score in experiment [7] was -0.479 (inactive); in [8], 0.161; in experiment [9] it was -0.38; in experiment [10] it was -0.611 (inactive).
For the compound `CC(=O)C[C@H](O)[C@@H](NC(=O)OC(C)(C)C)C(C)C`, the z-score is 0.143 in experiment [1]; 0.819 in experiment [2]; 0.0838 in experiment [3]; -0.476 in experiment [4]; -0.531 in experiment [5]; -0.538 in experiment [6]. Also, the z-score in experiment [7] is -0.0163 (inactive); in [8] it was -0.545; in experiment [9] it was -0.347; in experiment [10] it was -0.289 (inactive).
As for `CC(=O)OC[C@H]1O[C@H](CC=NOC[C@@H](C)[C@H](OCc2ccccc2)C(C)C)C=C[C@@H]1OC(C)=O`, the z-score is -0.878 in [1]; -0.612 in experiment [2]; -1.02 in experiment [3]; -0.886 in experiment [4]; 0.128 in [5]; -0.713 in [6]. Also, the z-score in experiment [7] was -1.71 (inactive); in experiment [8], 1.17; in experiment [9] it was -0.482; in experiment [10], 0.286 (inactive).
Turning to `COc1ccc([Si](C)(C)[C@H]2[C@H](CC(=O)N3CCC[C@H]3CO)O[C@@]3(C(=O)N(Cc4cccc(N5C(=O)COc6ccccc65)c4)c4ccccc43)[C@@H]2C)cc1`, the z-score in experiment [1] is 0.819; in experiment [2], 0.198; in [3] it was 1.01; in experiment [4], -2.42; in experiment [5], -4.37; in experiment [6] it was 4.27. For the same compound, the z-score in experiment [7] was 1.86 (inactive); in experiment [8], -0.938; in experiment [9] it was 0.741; in experiment [10], -0.343 (inactive).
Turning to `COCCCNC(=O)[C@@]1(CCS(=O)(=O)c2ccccc2)N=C(c2ccc(OCCCO)cc2)O[C@H]1c1ccccc1`, the z-score in experiment [1] is 2.27; in experiment [2], 0.217; in experiment [3], 1.84; in experiment [4] it was -0.345; in experiment [5] it was -0.193; in experiment [6] it was 0.887. Moreover, the z-score in [7] is -0.468 (inactive); in [8], 0.243; in [9], 0.508; in experiment [10], 0.486 (inactive).
For `C[C@@H](c1ccccc1)N1C(=O)[C@H]2[C@H]3[C@H](O)[C@H](O)CC(=NOC[C@@H](O)COCc4ccco4)[C@@H]3CC[C@H]2C1=O`, the z-score in experiment [1] is 0.0517; in experiment [2], -0.837; in [3], -0.78; in experiment [4], 0.0485; in [5] it was -0.873; in experiment [6], -0.794. The z-score was -0.519 (inactive) in [7], -0.287 in [8], -0.542 in experiment [9] and -0.428 (inactive) in [10].
As to `COc1ccc(COC(=O)NN=C2C[C@@H](O)[C@@H](O)[C@@H]3[C@@H]4C(=O)N(Cc5ccc6c(c5)OCO6)C(=O)[C@@H]4CC[C@@H]23)cc1`, the z-score in [1] is 0.378; in [2], 1.11; in experiment [3] it was -0.273; in experiment [4] it was -0.652; in [5], -0.0219; in [6] it was 0.621. Moreover, the z-score in [7] was 1.04 (inactive); in experiment [8] it was -0.3; in experiment [9], -1.61; in [10] it was 0.0201 (inactive).
`CCc1cc2c(nc1CC)CCN(CCC(C)=NO[C@@H](C)c1cc(-c3c(C)cc(C)cc3C)no1)C2`: the z-score is 1.9 in [1]; 0.704 in experiment [2]; 1.48 in experiment [3]; -2.96 in [4]; -1.59 in experiment [5]; 5.47 in experiment [6]. Also, the z-score is 0.0344 (inactive) in experiment [7], 0.0876 in experiment [8], -0.769 in experiment [9] and 0.323 (inactive) in experiment [10].
Regarding `COC(=O)[C@@]1(Cc2ccccc2)[C@H]2c3cc(C(=O)N4CCCC4)n(Cc4ccccn4)c3C[C@H]2CN1C(=O)c1ccccc1`, the z-score in [1] was -0.935; in [2], 1.91; in [3], -0.924; in experiment [4], -0.0789; in experiment [5], -1.72; in experiment [6] it was 1.06. The z-score in experiment [7] was 0.339 (inactive); in experiment [8] it was -0.16; in [9] it was 0.333; in [10], -1.53 (inactive).
As for `CCOC(=O)NN=C1C[C@@H](O)[C@@H](O)[C@@H]2[C@@H]3C(=O)N(C4CCCCC4)C(=O)[C@@H]3CC[C@H]12`, the z-score in [1] was -0.392; in experiment [2] it was 1.04; in experiment [3], 0.31; in [4], -0.796; in [5], -1.06; in [6], -0.0619. In addition, the z-score is -1.05 (inactive) in [7], -0.527 in experiment [8], 0.51 in experiment [9] and -1.23 (inactive) in experiment [10].
Consider `COC(=O)CC=C[C@@H](C)[C@H](OC)c1ccccc1Br`, for which the z-score is 0.408 in experiment [1]; -0.662 in [2]; 0.99 in experiment [3]; -0.154 in experiment [4]; -1.15 in [5]; 0.845 in experiment [6]. The z-score in experiment [7] was -0.288 (inactive); in [8], 0.0131; in experiment [9] it was -0.515; in experiment [10], -0.0428 (inactive).
With `CC(C)CON=C1[C@H]2CCn3c(=O)n(-c4ccccc4)c(=O)n3[C@H]2[C@H](O)[C@@H]2O[C@H]12`, the z-score in experiment [1] was -0.464; in [2], 0.322; in experiment [3], 0.332; in experiment [4] it was 0.456; in [5] it was -1.2; in experiment [6], -0.174. The z-score is -0.0969 (inactive) in experiment [7], -0.385 in experiment [8], -0.209 in experiment [9] and -0.829 (inactive) in experiment [10].
As to `COC(=O)[C@@]1(Cc2ccc(F)cc2)[C@@H]2C(=CC(=O)[C@H]2CC(=O)C(=O)N(C)C)CN1C(=O)c1ccccc1`, the z-score in experiment [1] was -1.29; in [2] it was -1.34; in experiment [3] it was 0.201; in [4] it was -1.24; in experiment [5], -2.67; in experiment [6], 2.62. Also, the z-score in [7] is 0.441 (inactive); in experiment [8], -0.817; in experiment [9], -2.01; in experiment [10], -1.73 (inactive).
For the compound `O=C1[C@H]2[C@H]3[C@H](O)[C@H](O)CC(=NO[C@@H]4O[C@H](CO)[C@@H](O)[C@H](O)[C@H]4O)[C@@H]3CC[C@H]2C(=O)N1c1ccc(F)cc1F`, the z-score is -0.234 in [1]; 0.269 in experiment [2]; -0.87 in experiment [3]; 0.506 in experiment [4]; -0.165 in experiment [5]; 0.717 in experiment [6]. In addition, the z-score is 0.738 (inactive) in experiment [7], -0.079 in experiment [8], 0.256 in experiment [9] and -0.126 (inactive) in [10].
